According to PubChem BioAssay AID1259421 (Broad Institute, 2018):
“And” between values parts separate entries of the source, which are not always exact repeats. Identical values can stand only once. Out of some 6,400 compounds screened, about 610 (9.5%) were called active. This is one part of a sample in which actives are shown more often than they occur. No stated cut-off is given here; in the data, active means activity change below about -70%; inconclusive means no clear call, values can overlap the other calls; inactive means above that. A structure can be active in one record and inactive in another.

assay: T. gondii ME49Luc in HeLa cells, luciferase assay, 72 h, no IFN-y (AID 1259421); conditions: stronger effect = lower value, concentration not given here

Structure (SMILES) | activity change, negative = inhibition
CN1CC(=O)N/C1=N/C(=O)Nc1cccc(Cl)c1 | 32.6% (inactive) and 26.4% (inactive)
COc1cc2nccc(Oc3ccc(NC(=O)C4(C(=O)Nc5ccc(F)cc5)CC4)cc3)c2cc1OC | -93.3% (active)
COc1ccc2nc([S@@](=O)Cc3ncc(C)c(OC)c3C)[nH]c2c1 | -6.99% (inactive) and 19.3% (inactive)
CCOc1ccc(-n2c([C@@H](C)N(Cc3cccnc3)C(=O)Cc3ccc(OC(F)(F)F)cc3)nc3ncccc3c2=O)cc1 | -0.654% (inactive)
COc1cc(/C=C2\CCCN([C@@H](C)c3ccc(F)cc3)C2=O)ccc1-n1cnc(C)c1 | -5.26% (inactive)
O=C(CCCCCN1C(=O)c2cccc3cccc(c23)C1=O)NO | -90.6% (active)
CC[C@]1(O)CC2CN(CCc3c([nH]c4ccccc34)[C@@](C(=O)OC)(c3cc4c(cc3OC)N(C)[C@H]3[C@@](O)(C(=O)OC)[C@H](OC(C)=O)[C@]5(CC)C=CCN6CC[C@]43[C@@H]65)C2)C1 (stereo partly drawn) | -90.8% (active)
O=C1C(c2c(O)[nH]c3ccccc23)=Nc2ccccc21 | -5.14% (inactive)
O=C(O)CC(S)C(=O)O (stereo not drawn) | 11.1% (inactive)
O=C(COc1ccc(C(=O)c2ccccc2)cc1)NC1CCN(Cc2ccccc2)CC1 | -17.8% (inactive)
O=c1cc(-c2ccccc2)oc2c(O)c(O)ccc12 | -85.8% (active)
O=C(O)c1cc(=O)c2c3nc4ccccc4oc-3cc(=O)c2[nH]1 | 1.96% (inactive)
CCOC(=O)C1CN(Cc2ccccc2)C(=O)C1=O (stereo not drawn) | 16.6% (inactive) and 1.66% (inactive)
Cc1ccc(CC2(O)CCN(CCOc3ccc(O)cc3)CC2)cc1 | -6.15% (inactive) and -9.12% (inactive)
CCCCS(=N)(=O)CC[C@H](N)C(=O)O (stereo partly drawn) | 0.306% (inactive)
CC(C)(O)[C@H]1CC[C@@](C)([C@H]2[C@@H](O)C[C@@]3(C)[C@@H]4C[C@H](O[C@@H]5O[C@H](CO)[C@@H](O)[C@H](O)[C@H]5O)[C@H]5C(C)(C)[C@@H](O[C@@H]6OC[C@@H](O)[C@H](O)[C@H]6O)CC[C@@]56C[C@@]46CC[C@]23C)O1 | 3% (inactive)
CCC(=O)NS(=O)(=O)c1ccc(-c2c(-c3ccccc3)noc2C)cc1 | 23.5% (inactive)
Cc1cc(C)c(CNC(=O)c2cc(-c3ccc(CN4CCOCC4)cc3)cc3c2cnn3C2CCCC2)c(=O)[nH]1 | -31% (inactive)
Cn1cc(-c2[nH]c3cc(NC(=O)[C@H](N)C4CCCCC4)cc4c3c2C=NNC4=O)cn1 | -91.8% (active) and -59.2% (inactive)
COc1ccc(-c2nc(N3CCOCC3)c3sc(CN(C)c4ncc(C(=O)NO)cn4)cc3n2)cn1 | -89.4% (active)
C[C@H]1CC2C3CCC4=CC(=O)C=C[C@]4(C)[C@@]3(F)[C@@H](O)C[C@]2(C)[C@@]1(O)C(=O)COP(=O)(O)O (stereo partly drawn) | -6.5% (inactive)
O=c1c2c(c1=O)N(CCP(=O)(O)O)CCCN2 | 4.23% (inactive)
CCOc1nc2cccc(C(=O)OC(C)OC(=O)OC3CCCCC3)c2n1Cc1ccc(-c2ccccc2-c2nn[nH]n2)cc1 (stereo not drawn) | 26.2% (inactive) and -2.58% (inactive)
NC(N)=NC(=O)c1nc(Cl)c(N2CCCCCC2)nc1N | 3.26% (inactive)

Structure (SMILES) | activity change, negative = inhibition
C[C@@]12CCC3[C@@](CC[C@@H]4[C@](C)(C(=O)O)CCC[C@@]34C)(CC1=O)C2 (stereo partly drawn) | 7.66% (inactive)
O=C1NCc2c1c1c3ccccc3[nH]c1c1[nH]c3ccccc3c21 | 2.85% (inactive)
CCCCCCCCCCCCCCCC[N+](C)(C)Cc1ccccc1 | -3.66% (inactive)
CN(C)CCCCC(=O)Nc1ccc(NC(=S)NC(=O)c2ccc(C(C)(C)C)cc2)cc1 | 78.2% (inactive)
CCOC(=O)/C(=N/O)c1csc(N)n1 | 7.65% (inactive)
O=C(O)CSc1nnc(Br)n1-c1ccc(C2CC2)c2ccccc12 | 0.38% (inactive)
CC1(C)[C@@H](O[C@H]2O[C@H](C(=O)O)[C@@H](O)[C@H](O)[C@@H]2O[C@@H]2O[C@H](C(=O)O)[C@@H](O)[C@H](O)[C@H]2O)CC[C@@]2(C)[C@H]3C(=O)C=C4[C@@H]5C[C@@](C)(C(=O)O)CC[C@]5(C)CC[C@@]4(C)[C@]3(C)CC[C@@H]12 | 5.63% (inactive)
CNc1ncnc2c1ncn2[C@@H]1O[C@H](CO)[C@@H](O)[C@H]1O | 13.6% (inactive)
CCCCn1c(=O)c2[nH]c(C34CC5CC(CC3C5)C4)nc2n(CCCO)c1=O | 12% (inactive) and -13.1% (inactive)
O=C(Cc1ccc(-c2ccc(OCCN3CCOCC3)cc2)cn1)NCc1ccccc1 | -55.5% (inactive)
Nc1c(S(=O)(=O)O)cc(Nc2cccc3ccccc23)c2c1C(=O)c1ccccc1C2=O | 5.63% (inactive)
CC1=C(/C=C/C(=C/C=C/C(C)=C/C(=O)O)c2ccc(C)cc2)C(C)(C)CCC1 | 20.2% (inactive)
COCc1c(C(C)C)nc(C(C)C)c(/C=C/[C@@H](O)C[C@@H](O)CC(=O)O)c1-c1ccc(F)cc1 | -88.4% (active)
CCCS(=O)c1ccc2nc(NC(=O)OC)[nH]c2c1 (stereo not drawn) | 18.9% (inactive)
O=c1[nH]cnc2c1cnn2[C@@H]1O[C@H](CO)[C@H](O)C1O (stereo partly drawn) | 19.3% (inactive)
CC1(C)O[C@H]2CC(=O)OC[C@]23[C@H]2CC[C@@]4(C)[C@H](c5ccoc5)OC(=O)[C@H]5O[C@]54[C@]2(C)C(=O)C[C@@H]13 | 7.46% (inactive)
C=C1C(=O)O[C@H]2[C@H]1CC/C(C)=C\CC[C@@]1(C)O[C@@H]21 | 7.41% (inactive)
O=C(C[C@H]1NCCC[C@@H]1O)Cn1cnc2cc(Br)c(Cl)cc2c1=O | -86% (active)
O=C(NCCCN1CCOCC1)c1ccc(Cl)cc1 | 10.9% (inactive)
C[C@]12CCC3c4ccc(O)cc4CCC3C1CC[C@@H]2OC(=O)CCC1CCCC1 (stereo partly drawn) | -65.2% (inactive) and 3.38% (inactive)
Nc1ncnc2c1ncn2[C@@H]1O[C@H](CO)[C@@H](O)[C@@H]1O | -51.5% (inactive)
CC(C)(C)NC(=O)[C@H]1CCC2C3CCC4NC(=O)C=C[C@]4(C)C3CC[C@@]21C (stereo partly drawn) | 13.3% (inactive)
O=c1[nH]c(=O)c2ccccc2o1 | 7.04% (inactive) and -95.9% (active)
CC(=O)OCC(=O)[C@@]1(OC(C)=O)[C@@H](C)CC2C3C[C@H](F)C4=CC(=O)C=C[C@]4(C)[C@@]3(F)[C@@H](O)C[C@@]21C (stereo partly drawn) | -5.04% (inactive) and -3.76% (inactive)
